Unmarked numbers belong to inactive results. Records with an inconclusive call do not appear. A call without a number means that no potency is given here. Activity calls are given as the source filed them. Unless noted, the call rests on the fitted dose curve; in most records, active means well fitted curve in the direction sought with a large enough effect; inconclusive means small, poorly fitted or top-dose-only effect, or another doubt; inactive means no such curve, though single readings can be large; an effect the other way counts as inactive or inconclusive.
How the values were obtained:
[1] = qHTS assay for measurement of the activity of small molecule inhibitors on Zika virus induced Caspase-3 activity in human astrocytoma cells (AID 1224859)
Summary of the method: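 Percent inhibition of virus-induced caspase-3/7 signal is calculated against uninfected and ZIKV-infected control cells. Cells are SNB-19, infected at 2 FFU/cell for 6 h after 1 h compound exposure.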

[2] = qHTS assay to identify small molecule inhibitors of chordoma cells - UCH-1 (AID 1259355); further: nearly all actives have a fitted effect of over 55% in size
Summary of the method: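 Screening used approved and investigational drugs in 15-point titration against 800 seeded cells per well. A fixed combination of auranofin with camptothecin, doxorubicin, rubitecan and topotecan followed compound addition, and growth was scored by CellTiter-Glo after 48hr.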

[3] = qHTS assay to identify small molecule inhibitors of chordoma cells - UCH-2 (AID 1259356); further: series mostly up to about 46 µM
[4] = P-glycoprotein substrates identified in KB-8-5-11 adenocarcinoma cell line, qHTS therapeutic library screen (AID 1346987); further: nearly all actives have a fitted effect of over 65% in size
Summary of the method: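 Compounds are pinned in dose-response onto KB-8-5-11 cells (500 cells/well, colchicine-free medium) and left 72 h at 37 degree C. CellTiter-Glo luminescence then yields AC50 values.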

[5] = NS1 protein of Zika virus - qHTS assay to identify small molecule inhibitors in human HEK 293 cells (AID 1347053); further: series mostly up to about 46 µM; nearly all actives have a fitted effect of over 55% in size
Summary of the method: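 Compound-treated (1 h pre-infection) HEK 293 cells infected with ZIKV MR766, MOI = 0.5; after 24 h at 37 C, NS1 read by TR-FRET; data normalized to uninfected and infected controls.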

[6] = qHTS of pediatric cancer cell lines to identify multiple opportunities for drug repurposing: Primary screen for TC32 cells (AID 1347089); further: nearly all actives have a fitted effect of over 60% in size
Summary of the method: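 In the primary qHTS, MIPE compounds were tested at 11 concentrations (0.78 nM to 46 µM) and NPC compounds at 8 (0.59 nM to 46 µM) on TC32 cells for 48 h. CellTiter-Glo luminescence gave viability.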

[7] = molecular target: Atrial natriuretic peptide receptor 1 (Homo sapiens) (UniProt P16066); experiment: Natriuretic polypeptide receptor (hNpr1) antagonism - Pilot screen (AID 1347049; calls by dose curve;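 further: agonist-evoked cGMP luminescence read 20 min after hNppA addition; series mostly up to about 58 µM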)
Sequence of Atrial natriuretic peptide receptor 1 (Homo sapiens) (P16066 whole entry, looked up): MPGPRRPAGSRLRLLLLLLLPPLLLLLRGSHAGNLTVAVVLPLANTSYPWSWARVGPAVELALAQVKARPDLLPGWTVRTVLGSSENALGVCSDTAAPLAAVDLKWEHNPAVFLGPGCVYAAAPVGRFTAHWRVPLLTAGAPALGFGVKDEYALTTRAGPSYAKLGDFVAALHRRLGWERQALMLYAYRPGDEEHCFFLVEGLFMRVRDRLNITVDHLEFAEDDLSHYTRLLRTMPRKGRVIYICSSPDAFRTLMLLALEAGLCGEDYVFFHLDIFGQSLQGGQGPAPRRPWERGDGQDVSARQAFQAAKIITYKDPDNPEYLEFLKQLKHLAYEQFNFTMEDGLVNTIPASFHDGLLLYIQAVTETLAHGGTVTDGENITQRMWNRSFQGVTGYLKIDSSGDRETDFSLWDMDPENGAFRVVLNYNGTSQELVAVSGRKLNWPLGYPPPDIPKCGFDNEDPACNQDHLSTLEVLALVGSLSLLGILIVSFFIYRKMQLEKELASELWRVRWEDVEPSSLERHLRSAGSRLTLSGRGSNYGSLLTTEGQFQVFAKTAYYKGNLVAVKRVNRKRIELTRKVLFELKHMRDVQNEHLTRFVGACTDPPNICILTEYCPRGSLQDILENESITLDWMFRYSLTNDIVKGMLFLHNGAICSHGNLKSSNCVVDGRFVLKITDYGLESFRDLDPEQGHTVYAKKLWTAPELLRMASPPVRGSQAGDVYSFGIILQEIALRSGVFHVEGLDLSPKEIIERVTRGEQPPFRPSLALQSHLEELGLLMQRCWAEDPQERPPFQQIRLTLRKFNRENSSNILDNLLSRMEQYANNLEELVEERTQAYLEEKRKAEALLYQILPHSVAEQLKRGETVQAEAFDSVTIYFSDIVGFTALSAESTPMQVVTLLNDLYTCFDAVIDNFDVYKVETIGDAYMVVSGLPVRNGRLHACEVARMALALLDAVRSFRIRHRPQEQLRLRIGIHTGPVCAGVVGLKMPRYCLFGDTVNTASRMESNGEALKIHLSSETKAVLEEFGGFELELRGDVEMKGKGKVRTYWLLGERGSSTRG
Summary of the method: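 cGMP-sensor HEK293/hNpr1 cells, 1500/well, plated overnight at 37C. 2% GloSensor reagent, 2 h RT. Compound (23 nL pin transfer) 30 min RT, baseline luminescence pre-read. 0.1 nM hNppA, 20 min RT, post-read.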

[8] = molecular target: Atrial natriuretic peptide receptor 2 (Homo sapiens) (UniProt P20594); experiment: Natriuretic polypeptide receptor (hNpr2) antagonism - Pilot subtype selectivity assay (AID 1347050; calls by dose curve; further: potency means the concentration at half of the fitted maximal effect)
Sequence of Atrial natriuretic peptide receptor 2 (Homo sapiens) (P20594 whole entry, looked up): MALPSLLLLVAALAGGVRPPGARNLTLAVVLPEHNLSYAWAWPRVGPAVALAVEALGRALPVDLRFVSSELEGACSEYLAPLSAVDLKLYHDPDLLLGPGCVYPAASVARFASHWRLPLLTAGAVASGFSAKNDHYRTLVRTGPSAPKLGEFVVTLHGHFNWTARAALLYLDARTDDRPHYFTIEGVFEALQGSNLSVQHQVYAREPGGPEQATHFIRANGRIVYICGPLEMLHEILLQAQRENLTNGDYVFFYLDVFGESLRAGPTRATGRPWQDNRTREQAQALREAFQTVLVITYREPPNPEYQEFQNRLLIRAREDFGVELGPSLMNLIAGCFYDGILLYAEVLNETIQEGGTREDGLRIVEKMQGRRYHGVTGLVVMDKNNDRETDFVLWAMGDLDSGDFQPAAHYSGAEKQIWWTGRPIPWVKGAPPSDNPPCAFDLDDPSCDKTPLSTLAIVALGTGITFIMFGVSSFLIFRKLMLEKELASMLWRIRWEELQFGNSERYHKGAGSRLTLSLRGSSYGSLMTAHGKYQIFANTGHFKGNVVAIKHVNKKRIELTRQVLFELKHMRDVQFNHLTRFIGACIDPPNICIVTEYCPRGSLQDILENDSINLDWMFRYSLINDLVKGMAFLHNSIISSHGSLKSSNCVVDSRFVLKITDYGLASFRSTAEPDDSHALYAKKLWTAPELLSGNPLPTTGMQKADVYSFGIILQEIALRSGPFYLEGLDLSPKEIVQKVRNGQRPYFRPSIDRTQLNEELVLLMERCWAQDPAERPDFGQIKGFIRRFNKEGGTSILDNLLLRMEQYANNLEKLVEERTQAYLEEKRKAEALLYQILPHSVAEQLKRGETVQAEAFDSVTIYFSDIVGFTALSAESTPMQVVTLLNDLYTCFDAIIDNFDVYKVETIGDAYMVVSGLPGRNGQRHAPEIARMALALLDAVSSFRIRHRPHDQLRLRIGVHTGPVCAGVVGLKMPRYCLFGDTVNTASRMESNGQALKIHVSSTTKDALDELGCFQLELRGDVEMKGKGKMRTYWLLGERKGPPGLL
Summary of the method: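 Luminescence from a genetically encoded cGMP luciferase biosensor in hNpr2-expressing HEK293 cells is read before and 20 min after adding 1 nM hNppC. Test compounds, in interplate 1:5 titrations, are added 30-50 min ahead of the agonist.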

[9] = molecular target: T1, Tyrosine-protein phosphatase non-receptor type substrate 1 (Homo sapiens) + Leukocyte surface antigen CD47 (Homo sapiens) (UniProt P78324+Q08722); experiment: CD47-SIRPalpha protein protein interaction - LANCE assay qHTS validation (AID 1347057; active means well fitted curve in the direction sought with a large enough effect in the signal ratio, with a control signal flat, not every such curve was filed as active; the % refers to the signal ratio; further: series mostly up to about 38 µM)
T1 sequence (P78324 whole entry, looked up, the tested form may be a part): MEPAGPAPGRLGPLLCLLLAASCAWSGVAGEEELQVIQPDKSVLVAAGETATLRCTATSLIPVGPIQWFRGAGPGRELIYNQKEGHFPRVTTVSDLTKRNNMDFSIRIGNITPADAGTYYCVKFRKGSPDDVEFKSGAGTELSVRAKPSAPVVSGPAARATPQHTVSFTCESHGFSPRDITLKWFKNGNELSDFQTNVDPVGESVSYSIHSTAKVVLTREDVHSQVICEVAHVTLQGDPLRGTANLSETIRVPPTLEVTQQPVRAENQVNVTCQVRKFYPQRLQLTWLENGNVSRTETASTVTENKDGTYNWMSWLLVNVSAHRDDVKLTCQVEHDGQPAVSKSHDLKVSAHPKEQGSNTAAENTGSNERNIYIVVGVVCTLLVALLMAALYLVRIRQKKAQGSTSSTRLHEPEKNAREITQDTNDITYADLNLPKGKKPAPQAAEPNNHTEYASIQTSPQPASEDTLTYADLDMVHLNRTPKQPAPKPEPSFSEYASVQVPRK
T1 sequence (Q08722 whole entry, looked up, the tested form may be a part): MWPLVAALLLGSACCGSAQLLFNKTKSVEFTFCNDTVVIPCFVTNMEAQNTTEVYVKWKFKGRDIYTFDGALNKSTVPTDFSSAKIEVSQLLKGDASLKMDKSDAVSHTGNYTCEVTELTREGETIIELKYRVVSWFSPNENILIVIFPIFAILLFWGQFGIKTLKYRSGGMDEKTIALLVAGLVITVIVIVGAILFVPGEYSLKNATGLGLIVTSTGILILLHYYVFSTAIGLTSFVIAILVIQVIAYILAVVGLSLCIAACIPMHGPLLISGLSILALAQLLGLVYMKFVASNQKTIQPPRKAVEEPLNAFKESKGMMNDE
Summary of the method: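 Inhibition of soluble CD47/SIRPalpha ectodomain association by titrated compounds, measured as 665/615 nm time-resolved FRET ratio after sequential 30 min room-temperature incubations.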

[10] = molecular target: Parathyroid hormone/parathyroid hormone-related peptide receptor (Homo sapiens) (UniProt Q03431); experiment: qHTS for PTHR1 Agonists: Optimization Screen against the NCGC LOPAC library (AID 1347079);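 further: GloSensor cAMP luminescence in HEK-293 GP2 cells expressing human PTHR1 with IBMX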
Sequence of Parathyroid hormone/parathyroid hormone-related peptide receptor (Homo sapiens) (Q03431 whole entry, looked up): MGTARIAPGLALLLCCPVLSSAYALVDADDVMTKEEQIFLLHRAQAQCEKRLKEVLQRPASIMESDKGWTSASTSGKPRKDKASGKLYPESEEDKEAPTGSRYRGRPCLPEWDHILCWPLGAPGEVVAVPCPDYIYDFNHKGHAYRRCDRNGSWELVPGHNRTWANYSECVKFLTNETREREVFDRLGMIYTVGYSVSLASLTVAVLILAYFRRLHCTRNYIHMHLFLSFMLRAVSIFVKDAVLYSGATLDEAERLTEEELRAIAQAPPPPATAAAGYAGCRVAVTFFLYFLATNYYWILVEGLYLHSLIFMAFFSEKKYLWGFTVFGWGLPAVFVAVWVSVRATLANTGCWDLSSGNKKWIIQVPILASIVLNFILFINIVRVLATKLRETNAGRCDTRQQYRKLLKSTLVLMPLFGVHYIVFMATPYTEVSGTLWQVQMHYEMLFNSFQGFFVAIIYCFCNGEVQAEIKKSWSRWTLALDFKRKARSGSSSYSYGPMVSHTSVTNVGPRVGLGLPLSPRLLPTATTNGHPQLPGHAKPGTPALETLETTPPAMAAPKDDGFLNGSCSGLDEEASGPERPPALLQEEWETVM
Summary of the method: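 HEK-293 GP2 cells, PTHR1 + GloSensor cAMP; 3000 cells/well, o/n. Luciferin + IBMX 0.5mM each (stock), 1 hr 37C. Cpd titration, 1 hr 37C. Lum after 15 min RT. Ctrl M-PTH(1-15) top 10uM.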

[11] = Natriuretic polypeptide receptor (hNpr1) antagonism - Pilot counterscreen GloSensor control cell line (AID 1347045; calls by dose curve; further: series mostly up to about 38 µM)
Summary of the method: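 Control counterscreen: luciferase cGMP-biosensor HEK293 cells (no Npr1) received compound for 30 min at room temperature after GloSensor substrate loading. Luminescence was measured before and 20 min after soluble guanylyl cyclase activation by 50 uM nitroprusside.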

[12] = molecular target: T1, Tyrosine-protein phosphatase non-receptor type substrate 1 (Homo sapiens) + Leukocyte surface antigen CD47 (Homo sapiens); experiment: CD47-SIRPalpha protein protein interaction - Alpha assay qHTS validation (AID 1347059);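 further: bead proximity luminescence from CD47 binding SIRPalpha after compound preincubation with SIRPalpha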
Summary of the method: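 SIRPalpha-biotin 25 nM + cpd, 30 min RT, dark; add CD47-His 12.5 nM, 30 min; add Ni-NTA/SAV beads 10 ug/mL, 30 min; AlphaScreen. Buffer PBS pH 7.4 + 0.05% IGEPAL CA-630. Non-biotinylated SIRPalpha as control inhibitor.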

CC[C@@]1(c2ccccc2)NC(=O)N(C)C1=O
outcome [1]: inactive
Potency [2]: inactive
outcome [3]: inactive
Potency [4]: inactive
Potency [5]: inactive
Potency [6]: inactive

CC(=O)Nc1ccc(/C=N/NC(N)=S)cc1
outcome [1]: inactive
Potency [2]: inactive
outcome [3]: inactive
Potency [4]: inactive
Potency [5]: inactive
Potency [6]: inactive

O=S(=O)(O)c1cc(I)c(O)c2ncccc12
outcome [1]: inactive
Potency [2]: inactive
outcome [3]: inactive
Potency [4]: inactive
Potency [5]: inactive
Potency [6]: inactive

C[C@@H](O)[C@H](N)C(=O)O
outcome [1]: inactive
Potency [2]: inactive
outcome [3]: inactive
Potency [4]: inactive
Potency [5]: inactive
Potency [6]: inactive

Cc1cc2c(cc1S(N)(=O)=O)S(=O)(=O)CCC2
outcome [1]: inactive
Potency [2]: inactive
outcome [3]: inactive
Potency [4]: inactive
Potency [5]: inactive
Potency [6]: inactive

CC/C=C(\C(=O)N[C@@H]1C(=O)N2C(C(=O)OCOC(=O)C(C)(C)C)=C(COC(N)=O)CS[C@H]12)c1csc(N)n1
outcome [1]: inactive
Potency [4]: inactive
Potency [5]: inactive
Potency [6]: inactive

CCCOC(=O)c1ccccc1
outcome [1]: inactive
Potency [2]: inactive
outcome [3]: inactive
Potency [4]: inactive
Potency [5]: inactive
Potency [6]: inactive

CCCCOC(=O)c1ccc(O)cc1
outcome [1]: inactive
Potency [2]: inactive
outcome [3]: inactive
Potency [4]: inactive
Potency [5]: inactive
Potency [6]: inactive

Cc1cc(O)cc2c1O[C@](C)(CCC[C@H](C)CCC[C@H](C)CCCC(C)C)CC2
outcome [1]: inactive
Potency [2]: inactive
outcome [3]: inactive
Potency [4]: inactive
Potency [5]: inactive
Potency [6]: inactive

Nc1nc2c(ncn2CCC(CO)CO)c(=O)[nH]1
outcome [1]: inactive
Potency [2]: inactive
outcome [3]: inactive
Potency [4]: inactive
Potency [5]: inactive
Potency [6]: inactive

COC(=O)C1=C(C)NC(C)=C(C(=O)OC)C1c1ccccc1[N+](=O)[O-]
outcome [1]: inactive
Potency [2]: inactive
outcome [3]: inactive
outcome [7]: inactive
Potency [8]: 13.1 µM (active)
Potency [5]: inactive
outcome [9]: inactive
Potency [10]: inactive
Potency [6]: inactive

CN1[C@@H]2CC(OC(=O)[C@H](CO)c3ccccc3)C[C@H]1[C@@H]1O[C@@H]12 (stereo partly drawn)
outcome [1]: inactive
Potency [2]: inactive
outcome [3]: inactive
Potency [5]: inactive
Potency [6]: inactive

CCCCCCCCCCCCOS(=O)(=O)O
outcome [1]: inactive
Potency [2]: inactive
outcome [3]: inactive
Potency [4]: inactive
Potency [5]: inactive
Potency [6]: inactive

C[C@@H]1CC[C@@]2(OC1)O[C@H]1C[C@H]3[C@@H]4CC[C@H]5C[C@@H](O)CC[C@]5(C)[C@H]4CC(=O)[C@]3(C)[C@H]1[C@@H]2C
activity change, negative = inhibition [1]: -4.08% [at 4.53 µM]
Potency [2]: inactive
outcome [3]: inactive
Potency [4]: inactive
activity change, negative = inhibition [5]: -2.82% [at 4.81 µM]
activity change, negative = cytotoxic [6]: 10.8% [at 4.81 µM]

CC1(C)S[C@@H]2[C@H](NC(=O)Cc3ccccc3)C(=O)N2[C@H]1C(=O)O (tested in a mixture with another compound)
outcome [1]: inactive
Potency [2]: inactive
outcome [3]: inactive
Potency [4]: inactive
Potency [5]: inactive
Potency [6]: inactive

COc1cc(C)c(Cc2cnc(N)nc2N)cc1OC
outcome [1]: inactive
Potency [2]: inactive
outcome [3]: inactive
Potency [4]: inactive
Potency [5]: inactive
Potency [6]: inactive

CN(N=O)C(=O)N[C@@H]1[C@@H](O)[C@H](O)[C@@H](CO)O[C@@H]1O
outcome [1]: inactive
Potency [2]: inactive
outcome [3]: inactive
Potency [4]: inactive
Potency [5]: inactive
Potency [6]: inactive

CC12CCC(CC1)C(C)(C)O2
outcome [1]: inactive
Potency [2]: inactive
outcome [3]: inactive
Potency [4]: inactive
Potency [5]: inactive
Potency [6]: inactive

C[C@]12CC[C@@H]3c4ccc(O)cc4CC[C@H]3[C@@H]1CCC2=O
outcome [1]: inactive
outcome [11]: inactive
outcome [7]: inactive
Potency [8]: inactive
Potency [5]: inactive
outcome [9]: inactive
outcome [12]: inactive
Potency [10]: inactive
Potency [6]: inactive

Oc1cccc(O)c1
outcome [1]: inactive
Potency [2]: inactive
outcome [3]: inactive
Potency [4]: inactive
Potency [5]: inactive
Potency [6]: inactive

O=c1[nH]cnc2c1ncn2[C@@H]1O[C@H](CO)[C@@H](O)[C@H]1O
outcome [1]: inactive
Potency [2]: inactive
outcome [3]: inactive
Potency [4]: inactive
Potency [5]: inactive
Potency [6]: inactive

CC(C)c1c(C(=O)Nc2ccccc2)c(-c2ccccc2)c(-c2ccc(F)cc2)n1CC[C@@H](O)C[C@@H](O)CC(=O)O
outcome [1]: inactive
Potency [4]: inactive
Potency [5]: inactive
outcome [9]: inactive
outcome [12]: inactive

COc1ccc2c(c1)C(=O)N(CCc1ccc(S(=O)(=O)NC(=O)NC3CCCCC3)cc1)C(=O)C2(C)C
outcome [1]: inactive
Potency [2]: inactive
outcome [3]: inactive
Potency [4]: inactive
Potency [5]: inactive
Potency [6]: inactive

CCCCN1CCCC[C@H]1C(=O)Nc1c(C)cccc1C
outcome [1]: inactive
Potency [2]: inactive
outcome [3]: inactive
Potency [4]: inactive
Potency [5]: inactive
Potency [6]: inactive

OCC(CO)N[C@H]1C[C@](O)(CO)[C@@H](O)[C@H](O)[C@H]1O
outcome [1]: inactive
Potency [2]: inactive
outcome [3]: inactive
Potency [4]: inactive
Potency [5]: inactive
Potency [6]: inactive

COc1ccc2cc1Oc1cc3c(cc1OC)CC[N+](C)(C)[C@H]3Cc1ccc(cc1)Oc1c(OC)c(OC)cc3c1[C@@H](C2)[N+](C)(C)CC3
outcome [1]: inactive
Potency [2]: inactive
outcome [3]: inactive
Potency [4]: inactive
Potency [5]: inactive
Potency [6]: inactive
